In PubChem BioAssay (EPA / NIEHS):
The source made the active and inactive calls. The calls were made as follows: active = hit-call score of the fitted dose curve at least 0.9, where 1 is the maximum; inactive = score below 0.9.

Experiments:
Conditions in all cases: mRNA level, 48 h; actives raise or lower the signal
[1] = read-out: ABC Transporter (ABCB11), ABCB11 (gene 8647); assay: LTEA_HepaRG_ABCB11: Life Technologies and Expression Analysis (LTEA) Assay for ABC Transporter (ABCB11) using HepaRG (AID 2283463)
Outline: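 HepaRG, 48 h exposure, 8-pt half-log CRC top 100 uM, 0.5% DMSO vehicle, duplicates. Readout: TaqMan qRT-PCR of ABCB11 mRNA, housekeeping-normalized (ACTB/GAPDH/POLR2A). Bidirectional fit vs DMSO baseline.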

[2] = read-out: ABC Transporter (ABCC2), ABCC2 (gene 1244); assay: LTEA_HepaRG_ABCC2: Life Technologies and Expression Analysis (LTEA) Assay for ABC Transporter (ABCC2) using HepaRG (AID 2283464)
Outline: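 Endpoint is ABCC2 transcript level from qRT-PCR, normalized to three housekeeping genes and fitted bidirectionally relative to DMSO. Human HepaRG cells received test chemical for 48 h at up to 100 uM (8 points, half-log steps, 0.5% DMSO), duplicate wells.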

[3] = read-out: Broad substrate specificity ATP-binding cassette transporter ABCG2 (Homo sapiens) (UniProt Q9UNQ0); assay: LTEA_HepaRG_ABCG2: Life Technologies and Expression Analysis (LTEA) Assay for ABC Transporter (ABCG2) using HepaRG (AID 2283465)
Outline: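 HepaRG, 48 h exposure, 8-pt half-log series from 100 uM, 0.5% DMSO vehicle, duplicates. Readout: ABCG2 transcript by qRT-PCR (Fluidigm array), housekeeping-normalized; bidirectional curve fit relative to DMSO baseline.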

[4] = read-out: ATP-citrate lyase (ACLY), ACLY (gene 47); assay: LTEA_HepaRG_ACLY: Life Technologies and Expression Analysis (LTEA) Assay for ATP-citrate lyase (ACLY) using HepaRG (AID 2283466)
Outline: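 qRT-PCR readout of ACLY transcript after 48 h chemical treatment of HepaRG cells; expression normalized to three housekeeping genes. Eight-point half-log series, highest 100 uM, 0.5% DMSO vehicle. Gain or loss fitted against DMSO baseline.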

[5] = read-out: Peroxisomal acyl-coenzyme A oxidase 1 (ACOX1) gene, ACOX1 (gene 51); assay: LTEA_HepaRG_ACOX1: Life Technologies and Expression Analysis (LTEA) Assay for Peroxisomal acyl-coenzyme A oxidase 1 (ACOX1) gene using HepaRG (AID 2283467)
Outline: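 HepaRG, 48 h chemical exposure, 8-pt half-log series from 100 uM top, 0.5% DMSO vehicle, duplicates. Readout: ACOX1 mRNA by Fluidigm qRT-PCR, housekeeping-normalized; bidirectional fit vs DMSO baseline.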

[6] = read-out: Alkaline Phosphatase, Placental (ALPP) gene, ALPP (gene 250); assay: LTEA_HepaRG_ALPP: Life Technologies and Expression Analysis (LTEA) Assay for Alkaline Phosphatase, Placental (ALPP) gene using HepaRG (AID 2283468);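 as to AC50: differentiated human HepaRG liver cells in serum-free induction medium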
Outline: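 ALPP transcript level, measured by qRT-PCR and normalized to three housekeeping genes (ACTB, GAPDH, POLR2A), after 48 h dosing of differentiated HepaRG in serum-free induction medium. Top concentration 100 uM with half-log dilutions (8 points, 0.5% DMSO, duplicates); bidirectional fitting relative to DMSO.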

[7] = read-out: Bcl-2 (BAD) gene, BAD (gene 572); assay: LTEA_HepaRG_BAD: Life Technologies and Expression Analysis (LTEA) Assay for Bcl-2 (BAD) gene using HepaRG (AID 2283469)
Outline: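 HepaRG, 48 h exposure, 8-pt half-log curve from 100 uM in 0.5% DMSO, duplicates. Readout: TaqMan qRT-PCR for BAD mRNA, housekeeping-normalised (ACTB/GAPDH/POLR2A); gain or loss fitted against DMSO baseline.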

[8] = read-out: Bcl-2 (BAX) gene, BAX (gene 581); assay: LTEA_HepaRG_BAX: Life Technologies and Expression Analysis (LTEA) Assay for Bcl-2 (BAX) gene using HepaRG (AID 2283470)
Outline: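 Human HepaRG cells treated in duplicate for 48 h across eight concentrations (max 100 uM, 0.5% DMSO); BAX expression measured by qRT-PCR.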

[9] = read-out: adenosine kinase (ADK) gene, ADK (gene 132); assay: LTEA_HepaRG_ADK: Life Technologies and Expression Analysis (LTEA) Assay for adenosine kinase (ADK) gene using HepaRG (AID 2283471)
Outline: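 Differentiated HepaRG cells dosed 48 h in serum-free induction medium, 0.5% DMSO vehicle, eight half-log concentrations from 100 uM, in duplicate. ADK mRNA by TaqMan qRT-PCR normalised to ACTB, GAPDH, POLR2A; bidirectional fit versus DMSO.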

[10] = read-out: Alpha-fetoprotein (AFP) gene, AFP (gene 174); assay: LTEA_HepaRG_AFP: Life Technologies and Expression Analysis (LTEA) Assay for Alpha-fetoprotein (AFP) gene using HepaRG (AID 2283472)
Outline: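 Measures AFP mRNA change in HepaRG after 48 h chemical exposure (8 half-log concentrations, highest 100 uM, 0.5% DMSO). Fold change relative to DMSO, fitted in both directions.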

BCL2L11 (gene 10018) = assay: LTEA_HepaRG_BCL2L11: Life Technologies and Expression Analysis (LTEA) Assay for Bcl-2 (BCL2L11) gene using HepaRG (AID 2283473)
Outline: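 BCL2L11 transcript levels are measured by Fluidigm qRT-PCR, normalized to three housekeeping genes. HepaRG cultures were plated 48 h, then treated 48 h with test chemical (top 100 uM, half-log, 0.5% DMSO vehicle); curves were fitted bidirectionally against DMSO.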

[11] = read-out: Apolipoprotein A-V (APOA5) gene, APOA5 (gene 116519); assay: LTEA_HepaRG_APOA5: Life Technologies and Expression Analysis (LTEA) Assay for Apolipoprotein A-V (APOA5) gene using HepaRG (AID 2283474)
Outline: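 APOA5 transcript levels were quantified by qRT-PCR, normalized to three housekeeping genes, after 48 h chemical treatment of HepaRG cells (8 points, 100 uM maximum, half-log steps, 0.5% DMSO). Curves fitted in both directions against vehicle.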

[12] = read-out: Bcl-2 (BID) gene, BID (gene 637); assay: LTEA_HepaRG_BID: Life Technologies and Expression Analysis (LTEA) Assay for Bcl-2 (BID) gene using HepaRG (AID 2283476)
Outline: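 Assay used HepaRG hepatic cells treated 48 h in serum-free medium with half-log dilutions from 100 uM. Endpoint: BID mRNA, qRT-PCR, normalized to ACTB/GAPDH/POLR2A.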

Caspase-3 (Homo sapiens) = Caspase-3 (Homo sapiens) (UniProt P42574); assay: LTEA_HepaRG_CASP3: Life Technologies and Expression Analysis (LTEA) Assay for cysteine-aspartic acid protease (CASP3) using HepaRG (AID 2283477)
Caspase-3 (Homo sapiens), sequence (P42574 whole entry, looked up): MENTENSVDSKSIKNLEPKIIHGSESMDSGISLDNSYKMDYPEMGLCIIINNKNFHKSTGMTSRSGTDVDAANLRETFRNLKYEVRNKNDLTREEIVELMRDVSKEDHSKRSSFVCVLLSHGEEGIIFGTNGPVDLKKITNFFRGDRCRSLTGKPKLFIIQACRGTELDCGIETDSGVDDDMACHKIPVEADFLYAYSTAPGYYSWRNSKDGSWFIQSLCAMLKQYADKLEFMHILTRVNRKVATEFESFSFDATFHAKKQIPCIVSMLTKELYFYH
Outline: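 Expression of CASP3 was quantified by TaqMan qRT-PCR against three housekeeping genes (ACTB, GAPDH, POLR2A), bidirectionally versus 0.5% DMSO. HepaRG cultures received compounds in duplicate, top 100 uM with half-log steps, for 48 h in serum-free induction medium.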

[13] = read-out: Cytochrome P450 (CYP1A2), CYP1A2 (gene 1544); assay: LTEA_HepaRG_CYP1A2: Life Technologies and Expression Analysis (LTEA) Assay for Cytochrome P450 (CYP1A2) using HepaRG (AID 2283479)
Outline: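 CYP1A2 transcript measured by TaqMan qRT-PCR against three housekeeping genes after 48-hour chemical exposure of HepaRG cells. Eight-point half-log series topping at 100 uM in 0.5% DMSO, duplicates; gain or loss fitted relative to vehicle.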

[14] = read-out: cysteine-aspartic acid protease (CASP8), CASP8 (gene 841); assay: LTEA_HepaRG_CASP8: Life Technologies and Expression Analysis (LTEA) Assay for cysteine-aspartic acid protease (CASP8) using HepaRG (AID 2283480)
Outline: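 qRT-PCR readout of CASP8 mRNA, normalized to three housekeeping genes, after 48 h chemical exposure of HepaRG cells; 8-point half-log series, top 100 uM, 0.5% DMSO vehicle. Bidirectional curve fitting against DMSO baseline.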

[15] = read-out: Cytochrome P450 (CYP2B6), CYP2B6 (gene 1555); assay: LTEA_HepaRG_CYP2B6: Life Technologies and Expression Analysis (LTEA) Assay for Cytochrome P450 (CYP2B6) using HepaRG (AID 2283481)
Outline: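 CYP2B6 transcript level quantified by qRT-PCR against three housekeeping genes, fitted bidirectionally relative to DMSO. HepaRG cultures received chemicals for 48 h, 8-point half-log series from 100 uM in 0.5% DMSO, duplicate wells, serum-free induction medium.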

[16] = read-out: Cytochrome P450 2C19 (Homo sapiens) (UniProt P33261); assay: LTEA_HepaRG_CYP2C19: Life Technologies and Expression Analysis (LTEA) Assay for CYP2C19 using HepaRG (AID 2283482)
Outline: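 CYP2C19 transcript levels by qRT-PCR, normalized to three housekeeping genes, in HepaRG cells after 48 h chemical exposure. Eight-point half-log series topping at 100 uM, 0.5% DMSO vehicle. Increases and decreases both fitted against DMSO.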

CYP2C8 (gene 1558) = assay: LTEA_HepaRG_CYP2C8: Life Technologies and Expression Analysis (LTEA) Assay for CYP2C8 using HepaRG (AID 2283483)
Outline: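 HepaRG (human liver line), 48 h chemical exposure, 8-pt half-log series from 100 uM, 0.5% DMSO vehicle. Readout: CYP2C8 transcript by qRT-PCR, housekeeping-normalized. Bidirectional fit vs DMSO baseline.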

CYP2C9 (gene 1559) = assay: LTEA_HepaRG_CYP2C9: Life Technologies and Expression Analysis (LTEA) Assay for CYP2C9 using HepaRG (AID 2283484)
Outline: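 HepaRG, 48 h dosing, 8-pt half-log series, top 100 uM, 0.5% DMSO vehicle. Read-out: CYP2C9 transcript by TaqMan qRT-PCR, housekeeping-normalized (ACTB/GAPDH/POLR2A). Gain or loss fitted vs DMSO baseline.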

Measured: AC50

Cytochrome P450 2C19 (Homo sapiens), sequence (P33261 whole entry, looked up): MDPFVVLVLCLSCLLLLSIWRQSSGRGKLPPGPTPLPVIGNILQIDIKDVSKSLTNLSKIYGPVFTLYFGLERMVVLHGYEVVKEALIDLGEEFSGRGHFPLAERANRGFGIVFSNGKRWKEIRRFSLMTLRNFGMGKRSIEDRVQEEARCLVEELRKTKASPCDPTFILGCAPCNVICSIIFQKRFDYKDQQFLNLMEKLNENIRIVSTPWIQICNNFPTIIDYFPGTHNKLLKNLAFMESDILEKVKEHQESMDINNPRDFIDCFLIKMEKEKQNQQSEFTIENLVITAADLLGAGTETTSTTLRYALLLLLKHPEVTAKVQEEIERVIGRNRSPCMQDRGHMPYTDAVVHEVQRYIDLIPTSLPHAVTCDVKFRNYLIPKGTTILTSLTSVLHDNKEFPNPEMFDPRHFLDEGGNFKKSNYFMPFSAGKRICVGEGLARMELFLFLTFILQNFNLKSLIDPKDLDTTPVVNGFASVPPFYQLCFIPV
Broad substrate specificity ATP-binding cassette transporter ABCG2 (Homo sapiens), sequence (Q9UNQ0 whole entry, looked up): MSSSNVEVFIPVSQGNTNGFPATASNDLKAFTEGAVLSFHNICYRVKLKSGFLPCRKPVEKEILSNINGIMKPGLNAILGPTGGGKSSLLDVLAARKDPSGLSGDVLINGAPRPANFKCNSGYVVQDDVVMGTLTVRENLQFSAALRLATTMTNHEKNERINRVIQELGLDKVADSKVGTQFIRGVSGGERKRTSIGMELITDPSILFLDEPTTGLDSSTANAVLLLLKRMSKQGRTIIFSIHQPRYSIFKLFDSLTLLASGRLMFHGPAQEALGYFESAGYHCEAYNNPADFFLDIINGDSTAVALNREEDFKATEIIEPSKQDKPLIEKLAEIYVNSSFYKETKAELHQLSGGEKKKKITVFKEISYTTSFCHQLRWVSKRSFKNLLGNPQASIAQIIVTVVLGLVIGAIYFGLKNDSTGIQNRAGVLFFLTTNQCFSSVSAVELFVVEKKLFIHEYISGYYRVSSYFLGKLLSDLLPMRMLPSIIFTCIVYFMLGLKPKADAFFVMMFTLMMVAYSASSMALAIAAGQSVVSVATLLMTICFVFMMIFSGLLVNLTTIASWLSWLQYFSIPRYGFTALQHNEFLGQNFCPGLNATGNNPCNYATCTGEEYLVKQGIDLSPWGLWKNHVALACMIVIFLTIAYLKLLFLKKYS

O=C(Nc1ccc2[nH]ccc2c1)c1cc2cc(F)ccc2n1Cc1cccc(F)c1
active: [1] 38.1 µM | [2] 78.2 µM | [3] 32.2 µM | [5] 63.1 µM | [6] 14.4 µM | [8] 19.2 µM | [10] 25.2 µM | BCL2L11 (gene 10018) 12.4 µM | [11] 56.2 µM | [13] 12.5 µM | [15] 35.1 µM | [16] 73.6 µM | CYP2C8 (gene 1558) 27 µM | CYP2C9 (gene 1559) 35.7 µM
inactive: [4] | [7] | [9] | [12] | Caspase-3 (Homo sapiens) | [14]

C[C@@H]1C[C@@H]([C@H](O)CC2CC(=O)NC(=O)C2)C(=O)[C@@H](C)C1
active: [1] 4.26 µM | [2] 27.3 µM | [3] 10.4 µM | [4] 9.23 µM | [5] 50 µM | [6] 73.8 µM | [8] 9.92 µM | [9] 81.2 µM | [10] 15.5 µM | [11] 26 µM | [12] 50 µM | Caspase-3 (Homo sapiens) 12.3 µM | [14] 79.9 µM
inactive: BCL2L11 (gene 10018)

ClCC(Cl)CCl
active: [8] 9.92 µM | [11] 77.6 µM | [12] 84.3 µM | [15] 17.7 µM
inactive: all other assays above

Cn1sc(Cl)cc1=O
inactive: all assays above
